# Measurements as given in PMC7862700, “An all-to-all approach to the identification of sequence-specific readers for epigenetic DNA modifications on cytosine”.
# Experiments:
# Assay in all cases: DAPPL (digital affinity profiling via proximity ligation, sequencing); 10 mM Tris-HCl pH 7.5, 50 mM NaCl, 1 mM DTT, 4% glycerol, room temperature, 30 min; GST-TFs on glutathione beads, 16-mer random dsDNA library, 0.1% formaldehyde crosslink after washing; high values mean tight binding
# Conditions in all cases: protein: recombinant; tags: N-terminal GST; dsDNA, one strand shown
# FLI1 = target: T1, FLI1 (Homo sapiens, UniProt Q01543 1-452)
# T1 sequence: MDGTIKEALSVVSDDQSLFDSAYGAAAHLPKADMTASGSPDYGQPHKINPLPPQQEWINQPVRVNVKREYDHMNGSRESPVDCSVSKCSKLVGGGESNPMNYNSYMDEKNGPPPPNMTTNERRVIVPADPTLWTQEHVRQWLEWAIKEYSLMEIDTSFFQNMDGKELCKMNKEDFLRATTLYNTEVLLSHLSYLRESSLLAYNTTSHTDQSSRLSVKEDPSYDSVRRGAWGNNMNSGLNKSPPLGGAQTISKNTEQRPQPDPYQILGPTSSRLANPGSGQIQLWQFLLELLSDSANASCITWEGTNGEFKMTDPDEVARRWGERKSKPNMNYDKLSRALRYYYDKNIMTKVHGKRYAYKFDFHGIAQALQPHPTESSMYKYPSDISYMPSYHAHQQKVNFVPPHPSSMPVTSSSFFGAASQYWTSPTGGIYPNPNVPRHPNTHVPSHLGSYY
# Summary of the method: (§1)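 Binding signal is defined as a hexamer's read frequency for one factor over its frequency for the tag-only sample. To obtain reads, GST-fused human transcription factors were expressed in yeast, captured on glutathione beads, barcoded with DNA and pooled with that sample. Pools met 200 nmole of a 16-mer random double-stranded DNA library in Tris/NaCl/DTT/glycerol buffer for 30 min at room temperature before washing, 0.1% formaldehyde crosslinking, proximity ligation (BsaI/T4 ligase, 1 h, 37 °C), PCR and Illumina NextSeq500 sequencing.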
# ELK1 = target: T2, ELK1 (Homo sapiens, UniProt P19419 1-428)
# T2 sequence: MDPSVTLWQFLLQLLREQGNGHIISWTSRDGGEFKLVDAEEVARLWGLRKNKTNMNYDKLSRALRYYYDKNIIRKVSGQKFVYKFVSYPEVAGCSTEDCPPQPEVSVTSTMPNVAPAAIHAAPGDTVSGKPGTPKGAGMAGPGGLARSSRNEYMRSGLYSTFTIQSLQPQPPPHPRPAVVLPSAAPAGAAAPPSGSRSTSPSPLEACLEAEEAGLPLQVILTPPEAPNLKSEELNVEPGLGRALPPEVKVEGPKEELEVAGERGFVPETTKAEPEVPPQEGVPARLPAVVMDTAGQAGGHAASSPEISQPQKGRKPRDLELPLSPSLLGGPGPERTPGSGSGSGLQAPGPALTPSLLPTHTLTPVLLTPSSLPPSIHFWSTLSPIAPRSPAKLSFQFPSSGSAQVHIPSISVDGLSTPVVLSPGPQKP
# Summary of the method: as §1
# GABPA = target: T3, GABPA (Homo sapiens, UniProt Q06546 1-454)
# T3 sequence: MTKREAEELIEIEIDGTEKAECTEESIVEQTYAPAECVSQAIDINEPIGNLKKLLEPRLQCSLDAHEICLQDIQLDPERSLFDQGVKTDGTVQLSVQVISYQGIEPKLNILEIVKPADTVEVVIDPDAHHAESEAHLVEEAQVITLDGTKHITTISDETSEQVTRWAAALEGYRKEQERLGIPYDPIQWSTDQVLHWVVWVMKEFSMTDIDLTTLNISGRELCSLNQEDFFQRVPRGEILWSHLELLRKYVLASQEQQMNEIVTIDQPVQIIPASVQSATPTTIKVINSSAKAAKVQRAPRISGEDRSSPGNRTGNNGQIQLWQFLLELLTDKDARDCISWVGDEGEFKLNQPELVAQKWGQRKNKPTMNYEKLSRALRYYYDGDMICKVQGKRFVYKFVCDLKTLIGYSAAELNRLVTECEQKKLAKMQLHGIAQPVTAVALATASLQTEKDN
# Summary of the method: as §1
# ERG = target: T4, ERG (Homo sapiens, UniProt P11308 1-479)
# T4 sequence: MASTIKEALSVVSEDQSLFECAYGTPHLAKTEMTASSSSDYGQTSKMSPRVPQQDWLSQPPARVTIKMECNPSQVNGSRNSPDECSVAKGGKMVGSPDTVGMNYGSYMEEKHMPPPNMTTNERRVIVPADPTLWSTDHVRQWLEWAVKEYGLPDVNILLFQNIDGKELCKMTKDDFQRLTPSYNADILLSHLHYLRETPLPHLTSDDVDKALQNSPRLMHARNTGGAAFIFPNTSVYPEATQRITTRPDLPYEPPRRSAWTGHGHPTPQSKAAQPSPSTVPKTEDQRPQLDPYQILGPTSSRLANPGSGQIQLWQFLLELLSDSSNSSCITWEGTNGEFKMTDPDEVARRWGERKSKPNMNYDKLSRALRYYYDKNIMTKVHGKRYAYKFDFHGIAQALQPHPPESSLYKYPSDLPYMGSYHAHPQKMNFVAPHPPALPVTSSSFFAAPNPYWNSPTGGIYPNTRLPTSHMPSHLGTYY
# Summary of the method: as §1
# ELF1 = ELF1 (Homo sapiens, UniProt P32519 1-619)
# Summary of the method: as §1
# EHF = target: T5, EHF (Homo sapiens, UniProt Q9NZC4 1-300)
# T5 sequence: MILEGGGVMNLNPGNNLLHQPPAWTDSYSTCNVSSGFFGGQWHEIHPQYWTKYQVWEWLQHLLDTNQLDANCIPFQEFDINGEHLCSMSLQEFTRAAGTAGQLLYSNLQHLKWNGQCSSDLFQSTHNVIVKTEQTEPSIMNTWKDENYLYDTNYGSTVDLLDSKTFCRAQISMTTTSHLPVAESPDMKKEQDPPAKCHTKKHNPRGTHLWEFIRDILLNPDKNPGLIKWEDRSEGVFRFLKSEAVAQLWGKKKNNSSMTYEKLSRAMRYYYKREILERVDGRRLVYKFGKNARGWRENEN
# Summary of the method: as §1
# SPI1 = SPI1 (Homo sapiens, UniProt P17947 1-270)
# Summary of the method: as §1
# SPIB = SPIB (Homo sapiens, UniProt Q01892 1-262)
# Summary of the method: as §1
# ELK3 = target: T6, ELK3 (Homo sapiens, UniProt P41970 1-407)
# T6 sequence: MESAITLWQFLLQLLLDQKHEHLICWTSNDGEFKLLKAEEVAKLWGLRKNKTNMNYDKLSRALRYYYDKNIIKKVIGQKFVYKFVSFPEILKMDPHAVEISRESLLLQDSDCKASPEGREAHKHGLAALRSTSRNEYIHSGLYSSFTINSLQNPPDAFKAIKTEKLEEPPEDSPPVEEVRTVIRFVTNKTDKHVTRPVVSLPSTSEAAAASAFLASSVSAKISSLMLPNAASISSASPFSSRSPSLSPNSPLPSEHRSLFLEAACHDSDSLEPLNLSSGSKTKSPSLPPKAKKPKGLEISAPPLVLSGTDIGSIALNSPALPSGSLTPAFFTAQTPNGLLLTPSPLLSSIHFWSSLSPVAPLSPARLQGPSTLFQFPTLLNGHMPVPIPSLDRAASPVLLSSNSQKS
# Summary of the method: as §1
# ETV5 = ETV5 (Homo sapiens, UniProt P41161 1-510)
# Summary of the method: as §1
# ELF4 = ELF4 (Homo sapiens, UniProt Q99607 1-663)
# Summary of the method: as §1
# ELF3 = target: T7, ELF3 (Homo sapiens, UniProt P78545 1-371)
# T7 sequence: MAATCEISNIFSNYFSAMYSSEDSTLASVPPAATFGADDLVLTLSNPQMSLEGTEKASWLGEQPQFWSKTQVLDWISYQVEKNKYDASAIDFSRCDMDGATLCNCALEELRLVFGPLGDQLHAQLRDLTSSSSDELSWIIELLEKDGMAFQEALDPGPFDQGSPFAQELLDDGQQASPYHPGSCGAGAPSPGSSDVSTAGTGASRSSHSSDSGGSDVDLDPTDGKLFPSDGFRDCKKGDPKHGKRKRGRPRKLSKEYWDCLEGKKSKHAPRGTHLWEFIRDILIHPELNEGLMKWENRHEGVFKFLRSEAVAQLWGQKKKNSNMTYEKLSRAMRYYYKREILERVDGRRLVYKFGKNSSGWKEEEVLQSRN
# Summary of the method: as §1
# ETV1 = ETV1 (Homo sapiens, UniProt P50549 1-477)
# Summary of the method: as §1
# ERF = target: T8, ERF (Homo sapiens, UniProt P50548 1-548)
# T8 sequence: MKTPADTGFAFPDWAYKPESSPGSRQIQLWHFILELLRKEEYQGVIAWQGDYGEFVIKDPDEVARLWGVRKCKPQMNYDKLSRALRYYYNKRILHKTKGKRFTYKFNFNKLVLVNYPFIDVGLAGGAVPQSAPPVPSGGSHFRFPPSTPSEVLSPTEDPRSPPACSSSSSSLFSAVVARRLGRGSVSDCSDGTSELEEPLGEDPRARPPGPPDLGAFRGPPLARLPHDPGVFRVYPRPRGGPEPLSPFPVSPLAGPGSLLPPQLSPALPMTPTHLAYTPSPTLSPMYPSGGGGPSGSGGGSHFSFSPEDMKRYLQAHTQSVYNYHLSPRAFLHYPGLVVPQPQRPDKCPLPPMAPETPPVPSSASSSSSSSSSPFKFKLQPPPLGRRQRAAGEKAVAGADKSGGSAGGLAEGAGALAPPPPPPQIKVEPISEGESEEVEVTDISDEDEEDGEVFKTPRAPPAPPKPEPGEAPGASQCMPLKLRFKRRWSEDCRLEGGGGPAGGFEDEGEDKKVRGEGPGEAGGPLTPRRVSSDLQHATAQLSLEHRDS
# Summary of the method: as §1
# ETV3L = target: T9, ETV3L (Homo sapiens, UniProt Q6ZN32 1-361)
# T9 sequence: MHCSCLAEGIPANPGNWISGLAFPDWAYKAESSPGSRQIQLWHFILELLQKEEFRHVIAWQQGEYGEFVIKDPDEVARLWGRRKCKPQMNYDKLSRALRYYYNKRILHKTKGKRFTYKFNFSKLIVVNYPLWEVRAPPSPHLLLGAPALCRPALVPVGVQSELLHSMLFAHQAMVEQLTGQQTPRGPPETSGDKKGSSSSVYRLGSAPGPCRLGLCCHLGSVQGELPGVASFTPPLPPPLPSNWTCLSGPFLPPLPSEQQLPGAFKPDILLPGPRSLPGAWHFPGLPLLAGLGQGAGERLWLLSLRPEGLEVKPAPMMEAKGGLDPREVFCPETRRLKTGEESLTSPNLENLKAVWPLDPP
# Summary of the method: as §1
# ETS2 = target: T10, ETS2 (Homo sapiens, UniProt P15036 1-469)
# T10 sequence: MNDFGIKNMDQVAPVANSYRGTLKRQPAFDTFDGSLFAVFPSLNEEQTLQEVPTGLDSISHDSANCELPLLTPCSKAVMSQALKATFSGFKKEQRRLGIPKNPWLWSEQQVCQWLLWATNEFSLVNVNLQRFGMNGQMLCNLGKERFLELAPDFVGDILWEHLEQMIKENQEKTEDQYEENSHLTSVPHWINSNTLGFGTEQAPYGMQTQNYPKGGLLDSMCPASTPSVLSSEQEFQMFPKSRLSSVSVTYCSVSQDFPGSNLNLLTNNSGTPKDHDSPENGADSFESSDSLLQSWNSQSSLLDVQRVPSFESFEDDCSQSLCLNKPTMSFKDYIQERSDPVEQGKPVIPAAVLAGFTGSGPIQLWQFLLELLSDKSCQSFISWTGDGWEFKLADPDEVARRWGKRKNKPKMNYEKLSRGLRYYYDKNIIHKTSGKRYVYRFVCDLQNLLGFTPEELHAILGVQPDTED
# Summary of the method: as §1
# ETV3 = target: T11, ETV3 (Homo sapiens, UniProt P41162-2 1-143)
# T11 sequence: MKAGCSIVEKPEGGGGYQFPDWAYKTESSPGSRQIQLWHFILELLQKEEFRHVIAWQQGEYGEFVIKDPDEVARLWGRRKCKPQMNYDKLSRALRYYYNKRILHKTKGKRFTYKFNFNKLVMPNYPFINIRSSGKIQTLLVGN
# Summary of the method: as §1
# ETV6 = ETV6 (Homo sapiens, UniProt P41212 1-452)
# Summary of the method: as §1
# Sequence of ELF4 (Q99607 whole entry): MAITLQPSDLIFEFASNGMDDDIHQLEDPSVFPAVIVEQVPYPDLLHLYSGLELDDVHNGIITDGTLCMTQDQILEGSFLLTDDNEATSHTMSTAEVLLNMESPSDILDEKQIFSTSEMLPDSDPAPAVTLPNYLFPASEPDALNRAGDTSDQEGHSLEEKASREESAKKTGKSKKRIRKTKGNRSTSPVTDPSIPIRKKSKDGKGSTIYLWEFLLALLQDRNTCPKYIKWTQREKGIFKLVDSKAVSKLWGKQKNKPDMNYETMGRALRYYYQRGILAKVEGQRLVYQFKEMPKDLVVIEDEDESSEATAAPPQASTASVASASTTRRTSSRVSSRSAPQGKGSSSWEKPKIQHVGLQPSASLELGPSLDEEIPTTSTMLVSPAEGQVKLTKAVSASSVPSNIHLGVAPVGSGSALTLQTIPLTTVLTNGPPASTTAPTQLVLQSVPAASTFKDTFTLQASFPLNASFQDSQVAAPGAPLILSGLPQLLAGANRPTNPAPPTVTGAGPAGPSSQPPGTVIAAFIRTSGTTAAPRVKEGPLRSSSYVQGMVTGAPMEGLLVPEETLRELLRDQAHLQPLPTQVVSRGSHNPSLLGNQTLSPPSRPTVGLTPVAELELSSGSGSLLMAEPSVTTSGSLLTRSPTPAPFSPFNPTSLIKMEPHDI
# Sequence of ETV1 (P50549 whole entry): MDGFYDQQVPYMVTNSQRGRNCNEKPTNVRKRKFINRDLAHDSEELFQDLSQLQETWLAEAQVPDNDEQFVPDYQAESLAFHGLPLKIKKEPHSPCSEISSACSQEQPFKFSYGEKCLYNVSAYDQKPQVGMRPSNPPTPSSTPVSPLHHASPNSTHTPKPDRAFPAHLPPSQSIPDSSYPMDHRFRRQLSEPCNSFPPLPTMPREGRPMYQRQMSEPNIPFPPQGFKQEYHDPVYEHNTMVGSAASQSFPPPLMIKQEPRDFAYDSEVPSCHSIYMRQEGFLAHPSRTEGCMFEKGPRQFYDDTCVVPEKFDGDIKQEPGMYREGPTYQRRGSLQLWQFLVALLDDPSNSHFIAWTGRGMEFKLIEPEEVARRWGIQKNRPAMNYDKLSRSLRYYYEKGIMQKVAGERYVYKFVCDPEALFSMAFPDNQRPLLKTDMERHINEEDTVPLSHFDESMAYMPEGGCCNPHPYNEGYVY
# Sequence of SPIB (Q01892 whole entry): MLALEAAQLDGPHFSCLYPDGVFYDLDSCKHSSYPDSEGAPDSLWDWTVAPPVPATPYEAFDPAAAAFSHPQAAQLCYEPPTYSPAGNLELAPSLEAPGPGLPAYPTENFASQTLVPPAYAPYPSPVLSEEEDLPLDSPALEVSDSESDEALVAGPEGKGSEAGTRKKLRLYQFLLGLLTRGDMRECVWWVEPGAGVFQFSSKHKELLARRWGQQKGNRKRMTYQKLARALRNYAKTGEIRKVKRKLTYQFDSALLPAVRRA
# Sequence of ETV6 (P41212 whole entry): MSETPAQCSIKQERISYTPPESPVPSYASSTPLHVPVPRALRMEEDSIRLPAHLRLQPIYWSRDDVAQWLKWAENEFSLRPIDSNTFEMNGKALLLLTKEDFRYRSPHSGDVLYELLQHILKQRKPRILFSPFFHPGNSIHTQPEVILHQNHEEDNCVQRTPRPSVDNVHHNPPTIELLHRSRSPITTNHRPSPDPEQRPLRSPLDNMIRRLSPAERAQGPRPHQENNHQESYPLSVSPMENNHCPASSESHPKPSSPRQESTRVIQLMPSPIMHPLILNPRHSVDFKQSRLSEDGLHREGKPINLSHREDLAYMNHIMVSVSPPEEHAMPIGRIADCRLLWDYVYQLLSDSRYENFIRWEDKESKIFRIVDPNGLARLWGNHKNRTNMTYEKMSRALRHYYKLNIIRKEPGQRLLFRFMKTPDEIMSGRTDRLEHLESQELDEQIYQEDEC
# Sequence of ETV5 (P41161 whole entry): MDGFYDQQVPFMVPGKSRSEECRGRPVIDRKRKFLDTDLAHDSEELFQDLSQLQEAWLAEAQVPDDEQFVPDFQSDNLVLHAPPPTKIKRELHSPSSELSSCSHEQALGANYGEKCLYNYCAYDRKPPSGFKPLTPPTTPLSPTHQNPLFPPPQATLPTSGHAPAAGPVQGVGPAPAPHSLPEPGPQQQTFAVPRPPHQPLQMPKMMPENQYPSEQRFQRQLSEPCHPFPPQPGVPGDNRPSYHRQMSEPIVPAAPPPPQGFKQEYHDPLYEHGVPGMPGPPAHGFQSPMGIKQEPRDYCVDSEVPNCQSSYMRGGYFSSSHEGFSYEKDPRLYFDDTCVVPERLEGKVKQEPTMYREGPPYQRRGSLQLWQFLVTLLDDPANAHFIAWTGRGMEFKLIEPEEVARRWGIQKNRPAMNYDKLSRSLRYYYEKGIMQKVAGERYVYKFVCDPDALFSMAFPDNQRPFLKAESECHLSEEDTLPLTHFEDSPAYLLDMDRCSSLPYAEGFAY
# Sequence of ELF1 (P32519 whole entry): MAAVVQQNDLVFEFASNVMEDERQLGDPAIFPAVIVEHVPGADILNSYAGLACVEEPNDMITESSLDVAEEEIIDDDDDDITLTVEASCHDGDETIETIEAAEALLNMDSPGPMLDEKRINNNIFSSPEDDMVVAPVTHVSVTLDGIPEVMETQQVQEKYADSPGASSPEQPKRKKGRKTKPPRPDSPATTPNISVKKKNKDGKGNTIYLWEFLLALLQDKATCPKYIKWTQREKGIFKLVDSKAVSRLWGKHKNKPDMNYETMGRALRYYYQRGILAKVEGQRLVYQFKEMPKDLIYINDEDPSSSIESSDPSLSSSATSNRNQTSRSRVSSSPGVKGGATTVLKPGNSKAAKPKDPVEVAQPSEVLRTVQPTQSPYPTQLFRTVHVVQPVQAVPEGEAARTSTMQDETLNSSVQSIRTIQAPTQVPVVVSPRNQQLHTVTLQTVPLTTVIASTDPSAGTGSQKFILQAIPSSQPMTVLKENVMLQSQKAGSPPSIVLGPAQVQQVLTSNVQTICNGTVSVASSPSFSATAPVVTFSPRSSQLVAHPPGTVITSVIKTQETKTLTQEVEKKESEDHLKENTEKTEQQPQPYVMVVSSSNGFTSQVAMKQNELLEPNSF
sequence,measurement,setting,value
TGATAC,binding signal,FLI1,"1.13 fold enrichment (6-mer frequency, TF over GST control)"
same,binding signal,ELK1,"1.17 fold enrichment (6-mer frequency, TF over GST control)"
same,binding signal,GABPA,"1.16 fold enrichment (6-mer frequency, TF over GST control)"
same,binding signal,ERG,"1.13 fold enrichment (6-mer frequency, TF over GST control)"
same,binding signal,ELF1,"1.14 fold enrichment (6-mer frequency, TF over GST control)"
same,binding signal,EHF,"1.11 fold enrichment (6-mer frequency, TF over GST control)"
same,binding signal,SPI1,"1.19 fold enrichment (6-mer frequency, TF over GST control)"
same,binding signal,SPIB,"1.12 fold enrichment (6-mer frequency, TF over GST control)"
same,binding signal,ELK3,"1.08 fold enrichment (6-mer frequency, TF over GST control)"
same,binding signal,ETV5,"1.1 fold enrichment (6-mer frequency, TF over GST control)"
same,binding signal,ELF4,"1.13 fold enrichment (6-mer frequency, TF over GST control)"
same,binding signal,ELF3,"1.16 fold enrichment (6-mer frequency, TF over GST control)"
same,binding signal,ETV1,"1.08 fold enrichment (6-mer frequency, TF over GST control)"
same,binding signal,ERF,"1.13 fold enrichment (6-mer frequency, TF over GST control)"
same,binding signal,ETV3L,"1.07 fold enrichment (6-mer frequency, TF over GST control)"
same,binding signal,ETS2,"1.1 fold enrichment (6-mer frequency, TF over GST control)"
same,binding signal,ETV3,"1.1 fold enrichment (6-mer frequency, TF over GST control)"
same,binding signal,ETV6,"1.1 fold enrichment (6-mer frequency, TF over GST control)"
